D1 mod: allosterically modulates the human D1 dopamine receptor. B-score at 10 µM. actives 5.9% (n = 58,000). AID 641. P21728. HEK293 D1, CRE-luciferase, dopamine EC30 potentiation; actives deviate in either direction;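 active = luminescence count or its row- and column-corrected plate score outside the 99.7% band of the plate's sample wells, on either side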
CYP2C19 activ: cytochrome P450 2C19 (human) activation | recombinant CYP2C19, luciferin-H EGE luminescence; stronger effect = higher value; 0 = fully inhibited enzyme, 1 = untreated enzyme | activation factor at 5 µM | P33261 | 96,000 tested, under 10 active;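 active = activation factor of at least 2 at 5 µM in the primary screen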;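 note: 0 = wells with 2.5 mM tranylcypromine and 1 = vehicle-only wells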
CYP2C19 inh: human CYP2C19 inhibition; P33261; CYP2C19 Supersomes, luciferin-H EGE luminescence, 30 min; inhibition, % at 5 µM; actives 21% (n = 96,000);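 active = CYP2C19 inhibition above a set limit at 5 µM in the primary screen, cut at about 50% in these data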;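 note: plate controls were negative control wells for no effect and 2.5 mM tranylcypromine positive control for full effect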
CYP2C9 activ: activators of human CYP2C9; recombinant CYP2C9, luciferin-H conversion, luminescence; stronger effect = higher value; factor 1 = untreated enzyme, 0 = blocked; activation factor at 5 µM; actives 1.4% (n = 96,000); P11712;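 active = activation factor of 2 or more for CYP2C9 at a 5 µM dose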;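 note: 0 = sulfaphenazole-blocked wells and 1 = vehicle-only wells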
Target sequence (P11712 whole entry, looked up): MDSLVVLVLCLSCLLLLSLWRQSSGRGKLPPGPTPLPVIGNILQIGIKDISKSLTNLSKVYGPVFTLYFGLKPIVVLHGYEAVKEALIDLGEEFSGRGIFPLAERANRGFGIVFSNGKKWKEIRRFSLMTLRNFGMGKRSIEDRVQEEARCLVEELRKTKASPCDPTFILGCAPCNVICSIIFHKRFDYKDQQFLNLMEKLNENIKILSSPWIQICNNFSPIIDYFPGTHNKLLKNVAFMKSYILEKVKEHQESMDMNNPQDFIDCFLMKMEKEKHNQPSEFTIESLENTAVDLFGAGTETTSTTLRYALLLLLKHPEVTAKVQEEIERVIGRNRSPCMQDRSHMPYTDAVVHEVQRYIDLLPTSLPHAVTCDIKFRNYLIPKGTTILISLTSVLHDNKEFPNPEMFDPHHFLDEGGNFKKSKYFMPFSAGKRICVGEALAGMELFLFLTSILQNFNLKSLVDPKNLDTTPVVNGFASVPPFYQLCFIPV
DAT uptake mod: changed human dopamine transporter uptake under cocaine IC80; Q01959; LLC-PK1 hDAT cells, [14C]-dopamine uptake with cocaine IC80; actives deviate in either direction; B-score at 10 µM; actives 1.3% (n = 110,000); AID 449768;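 active = Z score or B-score, a plate-position-corrected score, falls beyond the plate's 99.7% confidence bounds, in either direction; inactive = both scores lie inside the 99.7% bounds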;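 note: scored against the spread of the other compound wells on the same plate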
CYP2C9 inhib: human CYP2C9 inhibition; inhibition, % at 5 µM; P11712; actives 20% (n = 96,000); AID 777; CYP2C9 Supersomes, luciferin-H conversion, luminescence;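 active = blocking of liver enzyme CYP2C9 beyond about 50% at 5 µM, limit read from the data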
* marks the source's active call; other numbers are inactive results. Sampled rows, rich in hits. Any-hit rate of the full collection: about 28%.

How did CCOC(=O)c1cc(-c2ccc(C)cc2)n(CCC(=O)NC(C)CC)c1C (stereo not drawn) do in these assays?
CYP2C19 activ: 0.4; CYP2C19 inh: 64*; CYP2C9 activ: 0.5; DAT uptake mod: 0.48; CYP2C9 inhib: 48

Results for O=[N+]([O-])c1ccc(Oc2cccc(F)c2)c2ccncc12 ?
CYP2C19 activ: 0.1; CYP2C19 inh: 85*; CYP2C9 activ: 0.2; DAT uptake mod: 0.23; CYP2C9 inhib: 83*

How did O=C(N=NC(=O)c1ccc2c(O)n(C3CCCCC3)c(O)c2c1)c1cccnc1 do in these assays?
CYP2C19 activ: 0.8; CYP2C19 inh: 24; CYP2C9 activ: 0.8; DAT uptake mod: -0.25; CYP2C9 inhib: 22

Results for COc1cccc(NC(=O)CSc2nnc(Cc3cccs3)n2-c2ccc(C)cc2)c1 ?
CYP2C19 activ: 0.5; CYP2C19 inh: 45; CYP2C9 activ: 0.3; DAT uptake mod: 0.55; CYP2C9 inhib: 65*

What do the screens show for `Cc1nc(SCC(=O)Nc2ccccc2)c2oc3ccccc3c2n1`?
D1 mod: 2.2; CYP2C19 activ: 0.5; CYP2C19 inh: 51*; CYP2C9 activ: 0.2; DAT uptake mod: 0.12; CYP2C9 inhib: 80*

What do the screens show for `COc1cccc(Cn2cnc3c(NS(=O)(=O)c4cc(Cl)ccc4Cl)c(C)c(C)cc32)c1`?
CYP2C19 activ: 0.9; CYP2C19 inh: 14; CYP2C9 activ: 0.5; DAT uptake mod: 2.4; CYP2C9 inhib: 53*

Results for Cn1nc(C(F)(F)F)c(C#N)c1N1CCN(c2ccccc2F)CC1 ?
CYP2C19 activ: 1.1; CYP2C19 inh: -9; CYP2C9 activ: 0.8; DAT uptake mod: -2.1; CYP2C9 inhib: 21

What do the screens show for `Cc1nn(-c2ccccc2)c(C)c1NC(=O)COc1ccc2ccccc2c1`?
CYP2C19 activ: 0.3; CYP2C19 inh: 74*; CYP2C9 activ: 1.2; DAT uptake mod: -0.018; CYP2C9 inhib: -24

Results for COC(=O)C1=C(C(=O)OC)[C@@H]2N(C)c3ccc(OC)cc3[C@@]23C[C@@H](C(=O)OC)N(S(=O)(=O)c2ccc(OC)cc2)C3=N1 ?
DAT uptake mod: 0.57

Results for O=C(Cc1cccs1)Nc1ccc(-c2nnc(-c3ccccc3)o2)cc1 ?
DAT uptake mod: -0.22

How did O=C(COC(=O)c1ccco1)Nc1ccccc1 do in these assays?
D1 mod: -0.059; CYP2C19 activ: 0.4; CYP2C19 inh: 58*; CYP2C9 activ: 0.8; DAT uptake mod: 0.026; CYP2C9 inhib: 18

What do the screens show for `COc1ccc(C)cc1S(=O)(=O)N(CC(=O)O)c1ccc(C)cc1`?
D1 mod: -0.42; CYP2C19 activ: 0.9; CYP2C19 inh: 15; CYP2C9 activ: 0.6; DAT uptake mod: 0.43; CYP2C9 inhib: 36

What do the screens show for `Cc1ccccc1CSc1nc2c(c(=O)[nH]1)CCCC2`?
CYP2C19 activ: 0.9; CYP2C19 inh: 7; CYP2C9 activ: 0.4; CYP2C9 inhib: 60*

Results for O=C(Cc1cccs1)N1CCC(c2nc3c(nnn3Cc3ccc(F)cc3)c(=O)[nH]2)CC1 ?
D1 mod: -0.11; CYP2C19 activ: 0.6; CYP2C19 inh: 41; CYP2C9 activ: 0; DAT uptake mod: 1.8; CYP2C9 inhib: 96*

How did CCn1c(SCc2nc(-c3ccccc3)no2)nnc1-c1ccco1 do in these assays?
DAT uptake mod: 1.1

Results for Cn1c(SCC(=O)N2CCCC2)nc2ccccc2c1=O ?
D1 mod: -0.092; CYP2C19 activ: 0.8; CYP2C19 inh: 15; CYP2C9 activ: 0.8; DAT uptake mod: -0.065; CYP2C9 inhib: 21

How did CC1C(=O)C(C)C(c2ccco2)NC1c1ccco1 (stereo not drawn) do in these assays?
D1 mod: -0.017; CYP2C19 activ: 0.1; CYP2C19 inh: 94*; CYP2C9 activ: 1.3; DAT uptake mod: 0.03; CYP2C9 inhib: -29

Results for O=C(Nc1ccon1)c1cccc(C(F)(F)F)c1 ?
D1 mod: -1.2; CYP2C19 activ: 0.6; CYP2C19 inh: 39; CYP2C9 activ: 1; DAT uptake mod: 0.44; CYP2C9 inhib: 2

How did CCOC(=O)C(C(=O)Nc1ccc(C)cc1)C1CCCCC1 (stereo not drawn) do in these assays?
CYP2C19 activ: 0.2; CYP2C19 inh: 79*; CYP2C9 activ: 0.4; DAT uptake mod: 0.43; CYP2C9 inhib: 56*

What do the screens show for `O=S(=O)(c1cccc2cccnc12)N1CCc2ccccc21`?
D1 mod: 0.32; CYP2C19 activ: 0.9; CYP2C19 inh: 10; CYP2C9 activ: 1.2; DAT uptake mod: 0.49; CYP2C9 inhib: -19

From PubChem BioAssay
